Laboratory results as given in PubChem BioAssay AID1159580 (chemical genetic matrix, 2015).
Several values for one entry are separate records, joined by “and”; a condition that tells them apart may be missing. Identical values can stand only once. Screen size: about 5,500 compounds; about 2,000 (36%) were called active. Roughly 18% stayed inconclusive and do not appear here. No stated cut-off is given here; in the data, active means normalized growth mostly below about 0.91 (no sharp cut-off); inconclusive means no clear call, values can overlap the other calls; inactive means mostly above about 0.92. This is one part of the list.

Assay: chemical genetic growth profiling, strain panel (AID 1159580);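 further: tested at 20 µM; growth read once vehicle control cultures reached saturation at 30 °C; 1 = growth at the plate median or of vehicle wells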
Settings: S. cerevisiae deletion strains, growth OD

Measured: normalized growth

C[C@H]1[C@H]2CCC3C4CC=C5C[C@@H](N(C)C)CC[C@]5(C)C4CC[C@@]32CN1C (stereo partly specified)
inactive: locus YAL013W, strain DEP1, stronger effect = lower value 0.994 | locus YAL021C, strain ccr4, stronger effect = lower value 1.01 | locus YAL026C, strain drs2, stronger effect = lower value 0.997 | locus YAL030W, strain snc1, stronger effect = lower value 0.996 | locus YBL061C, strain skt5, stronger effect = lower value 0.995 | locus YBR009C, strain hhf1, stronger effect = lower value 0.95 | locus YBR021W, strain FUR4, stronger effect = lower value 1 | locus YBR023C, strain chs3, stronger effect = lower value 0.994 | locus YBR171W, strain sec66, stronger effect = lower value 0.983 | locus YBR229C, strain ROT2, stronger effect = lower value 0.956 | locus YBR231C, strain swc5, stronger effect = lower value 0.972 | locus YBR279W, strain paf1, stronger effect = lower value 0.994 | locus YCL011C, strain gbp2, stronger effect = lower value 0.988 | locus YCL016C, strain dcc1, stronger effect = lower value 0.986 | locus YCL029C, strain bik1, stronger effect = lower value 0.988 | locus YCL061C, strain MRC1, stronger effect = lower value 0.994 | locus YCL069W, strain vba3, stronger effect = lower value 1 | locus YCR088W, strain abp1, stronger effect = lower value 0.996 | locus YDL005C, strain med2, stronger effect = lower value 0.992 | locus YDL035C, strain GPR1, stronger effect = lower value 0.949 | locus YDL040C, strain nat1, stronger effect = lower value 0.974 | locus YDL074C, strain BRE1, stronger effect = lower value 1.01 | locus YDL101C, strain DUN1, stronger effect = lower value 0.989 | locus YDL134C, strain PPH21, stronger effect = lower value 0.958 | locus YDL185W, strain tfp1, stronger effect = lower value 0.999 | locus YDL192W, strain arf1, stronger effect = lower value 0.984 | locus YDR001C, strain nth1, stronger effect = lower value 0.993 | locus YDR069C, strain doa4, stronger effect = lower value 0.976 | locus YDR101C, strain arx1, stronger effect = lower value 1.04 | locus YDR137W, strain rgp1, stronger effect = lower value 0.994 | locus YDR150W, strain NUM1, stronger effect = lower value 0.981 | locus YDR159W, strain sac3, stronger effect = lower value 0.941 | locus YDR162C, strain NBP2, stronger effect = lower value 0.989 | locus YDR195W, strain ref2 0.945 | locus YDR297W, strain sur2, stronger effect = lower value 1 | locus YDR318W, strain mcm21, stronger effect = lower value 0.957 | locus YDR334W, strain swr1, stronger effect = lower value 0.996 | locus YDR335W, strain msn5, stronger effect = lower value 0.992 | locus YDR388W, stronger effect = lower value 0.984 | locus YDR502C, strain sam2, stronger effect = lower value 0.977 | locus YEL003W, strain gim4, stronger effect = lower value 0.994 | locus YEL037C, strain rad23, stronger effect = lower value 0.999 | locus YEL061C, strain CIN8 (second series), stronger effect = lower value 0.992 | locus YEL061C, strain CIN8, stronger effect = lower value 0.991 | locus YER015W, strain faa2, stronger effect = lower value 0.986 | locus YER016W, strain bim1, stronger effect = lower value 0.988 | locus YER110C, stronger effect = lower value 0.99 | locus YER111C, strain swi4, stronger effect = lower value 0.992 | locus YER155C, strain BEM2 (second series), stronger effect = lower value 0.867 | locus YER155C, strain BEM2, stronger effect = lower value 0.999 | locus YER167W, strain BCK2, stronger effect = lower value 0.999 | locus YFR010W, strain ubp6, stronger effect = lower value 0.997 | locus YGL078C, strain dbp3, stronger effect = lower value 0.996 | locus YGL086W, strain mad1, stronger effect = lower value 1.02 | locus YGL167C, strain pmr1, stronger effect = lower value 0.981 | locus YGL173C, strain kem1, stronger effect = lower value 0.99 | locus YGL227W, strain vid30, stronger effect = lower value 0.985 | locus YGL240W, strain doc1, stronger effect = lower value 0.967 | locus YGL248W, strain PDE1, stronger effect = lower value 0.965 | locus YGL253W, strain hxk2, stronger effect = lower value 0.974 | locus YGR078C, strain PAC10, stronger effect = lower value 0.981 | locus YGR135W, strain pre9, stronger effect = lower value 0.968 | locus YGR252W, strain gcn5, stronger effect = lower value 0.939 | locus YHR013C, strain ard1, stronger effect = lower value 0.918 | locus YHR027C, strain rpn1, stronger effect = lower value 0.997 | locus YHR030C, strain SLT2, stronger effect = lower value 1 and 1.01 | locus YHR079C, strain IRE1 (second series), stronger effect = lower value 0.996 | locus YHR079C, strain IRE1, stronger effect = lower value 1.01 | locus YHR094C, strain hxt1, stronger effect = lower value 0.975 | locus YHR129C, strain ARP1, stronger effect = lower value 0.994 | locus YHR142W, strain chs7, stronger effect = lower value 0.99 | locus YHR200W, strain rpn10, stronger effect = lower value 0.986 | locus YIL066C, strain RNR3, stronger effect = lower value 0.986 | locus YIL073C, strain SPO22, stronger effect = lower value 0.957 | locus YIL125W, strain kgd1, stronger effect = lower value 0.995 | locus YIR030C, strain dcg1, stronger effect = lower value 0.999 | locus YJL092W, strain hpr5, stronger effect = lower value 0.992 | locus YJL095W, strain BCK1 (second series), stronger effect = lower value 0.991 | locus YJL095W, strain BCK1, stronger effect = lower value 0.963 and 0.999 | locus YJL115W, strain asf1, stronger effect = lower value 1 | locus YJL129C, strain trk1, stronger effect = lower value 0.99 | locus YJL134W, strain LCB3, stronger effect = lower value 0.993 | locus YJL154C, strain vps35, stronger effect = lower value 1 | locus YJL164C, strain tpk1, stronger effect = lower value 0.996 | locus YJL166W, strain qcr8, stronger effect = lower value 0.986 | locus YJL168C, strain set2, stronger effect = lower value 0.993 | locus YJL187C, strain SWE1 (second series), stronger effect = lower value 0.98 | locus YJL187C, strain SWE1, stronger effect = lower value 0.994 | locus YJR043C, strain POL32, stronger effect = lower value 0.993 | locus YJR066W, strain TOR1, stronger effect = lower value 0.958
active: locus YDR392W, strain spt3, stronger effect = lower value 0.551
